Reference: ChEMBL document CHEMBL1201862, “PubChem BioAssay data set” (2004)
About 1,900 (0.47%) of roughly 400,000 compounds were called active. Not shown: some 14% with an inconclusive outcome. The rule behind the calls is not given here. The entries come from a sample that favours actives as a whole.

Each compound was assayed against Ataxin-2 (Homo sapiens) (UniProt Q99700) (assay: qHTS for Inhibitors of ATXN expression.).
Assay type: functional

Chain of Ataxin-2 (Homo sapiens) (Q99700 whole entry): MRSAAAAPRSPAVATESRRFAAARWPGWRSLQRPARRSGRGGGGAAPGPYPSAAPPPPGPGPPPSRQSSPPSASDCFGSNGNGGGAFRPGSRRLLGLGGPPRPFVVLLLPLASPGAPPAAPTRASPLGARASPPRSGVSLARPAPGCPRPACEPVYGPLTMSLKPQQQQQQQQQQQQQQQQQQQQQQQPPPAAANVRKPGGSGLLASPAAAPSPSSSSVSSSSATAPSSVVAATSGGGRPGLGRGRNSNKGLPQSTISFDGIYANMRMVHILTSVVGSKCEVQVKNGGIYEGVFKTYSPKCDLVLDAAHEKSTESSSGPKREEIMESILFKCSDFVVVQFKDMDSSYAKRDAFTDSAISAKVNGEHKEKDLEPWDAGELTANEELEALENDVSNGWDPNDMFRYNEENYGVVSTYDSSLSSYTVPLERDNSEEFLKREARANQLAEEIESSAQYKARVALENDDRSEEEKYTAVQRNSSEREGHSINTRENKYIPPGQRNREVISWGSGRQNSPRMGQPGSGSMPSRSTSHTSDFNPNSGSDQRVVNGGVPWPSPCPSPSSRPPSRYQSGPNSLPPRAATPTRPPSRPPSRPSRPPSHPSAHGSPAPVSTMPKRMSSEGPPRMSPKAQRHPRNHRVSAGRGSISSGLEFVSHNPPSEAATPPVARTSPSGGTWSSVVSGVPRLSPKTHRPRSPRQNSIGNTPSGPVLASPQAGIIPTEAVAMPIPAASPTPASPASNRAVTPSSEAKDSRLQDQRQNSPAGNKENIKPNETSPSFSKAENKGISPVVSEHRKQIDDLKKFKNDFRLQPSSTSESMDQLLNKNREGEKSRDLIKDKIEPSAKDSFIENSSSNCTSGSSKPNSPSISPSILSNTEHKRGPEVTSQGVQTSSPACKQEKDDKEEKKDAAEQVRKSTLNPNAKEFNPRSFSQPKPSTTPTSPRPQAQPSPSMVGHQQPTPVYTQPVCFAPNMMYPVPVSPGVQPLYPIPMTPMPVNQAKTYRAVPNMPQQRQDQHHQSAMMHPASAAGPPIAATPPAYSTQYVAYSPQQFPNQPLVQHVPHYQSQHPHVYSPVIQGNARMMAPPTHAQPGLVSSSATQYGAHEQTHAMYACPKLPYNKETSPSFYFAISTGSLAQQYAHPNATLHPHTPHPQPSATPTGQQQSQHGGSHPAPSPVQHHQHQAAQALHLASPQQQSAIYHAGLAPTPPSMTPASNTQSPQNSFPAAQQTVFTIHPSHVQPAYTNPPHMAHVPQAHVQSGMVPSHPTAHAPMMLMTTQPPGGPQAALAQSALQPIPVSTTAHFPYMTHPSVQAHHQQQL

SMILES	Potency
CCOC(=O)[C@]12Cc3cc(OC)ccc3[C@H]1N(CCC(=O)OC)C(=O)c1cc(OC)ccc12	28.2 µM (active)
CCCCN1C(=O)/C(=C/NNC(=O)c2ccncc2)C(=O)NC1=S	inactive
C[C@@]12CC[C@H](O)C[C@@H]1CC[C@H]1[C@@H]2C[C@@H](O)[C@]2(C)[C@@H](C3=CC(=O)OC3)CC[C@]12O	3.16 µM (active)
COCCCn1c(=O)/c(=C\c2ccccc2OC(F)F)s/c1=C(/C#N)C(=O)NCCOC	inactive
COc1cccc(C(c2nnnn2C(C)(C)C)N2CCC3(CC2)C(=O)NCN3c2ccccc2)c1OC (stereo not given)	39.8 µM (active)
CC1(C)OC(c2ccccc2)=C/C(=C/C=C2C(=O)NC(=S)NC2=O)O1	inactive
CN1/C(=C\C=C2C(=O)NC(=S)NC2=O)C(C)(C)c2ccccc21	35.5 µM (active)
O=C(NCc1ccccc1)c1cccn(Cc2cccc(Cl)c2)c1=O	inactive
COc1ccc(C(=O)C2CCCN(Cc3cnc(C)s3)C2)c(OC)c1 (stereo not given)	inactive
COc1ccc(N2C(=O)NC(=O)/C(=C\c3c[nH]c4ccccc34)C2=O)cc1	inactive
Cc1ccc(N2C(=O)/C(=C/NCc3ccccn3)C(=O)NC2=S)cc1	inactive
CCOC(=O)c1c(NS(=O)(=O)c2ccccc2)n(CCCOC)c2nc3ccccc3nc12	inactive
Cc1cc(=O)oc2cc3c(cc12)CCCN3	inactive
CN(C)c1ccc(/C=C/C=C2/C(=O)NC(=O)N(c3ccccc3)C2=O)cc1	15 µM (active)
CCn1cc(C(=O)NCCc2ccc(OC)c(OC)c2)c(=O)c2cc(S(=O)(=O)N(C)C3CCCCC3)ccc21	25.1 µM (active)
O=[N+]([O-])c1ccc(N2CCOCC2)c2cccnc12	inactive
O=C(NCCc1ccccc1)[C@@H]1CC=C[C@@H]2CCN(Cc3ccc(Cl)c(Cl)c3)C(=O)[C@@H]21	25.1 µM (active)
CCCCn1c(N)c(C(=O)NCCN2CCOCC2)c2nc3ccccc3nc21	inactive
CN(c1ccc(O)cc1)c1ccc([N+](=O)[O-])c2nonc12	20 µM (active)
O=C1NC(=O)C(=CNc2cc(F)cc(F)c2)C(=O)N1	inactive
CNCCC(Oc1ccc(C(F)(F)F)cc1)c1ccccc1 (stereo not given)	31.6 µM (active)
O=c1[nH]c2ccccc2n1C1CCN(CCCC(c2ccc(F)cc2)c2ccc(F)cc2)CC1	31.6 µM (active)
C/C(=C\c1ccc(N(C)C)cc1)[N+](=O)[O-]	22.4 µM (active)

SMILES	Potency
COc1cc(Cl)ccc1Nc1ncc(C(=O)N2CCN(c3ccccc3OC)CC2)c2ccccc12	inactive
Oc1nc2ccccc2n1C1CCN(C(CCc2ccccc2)c2nnnn2-c2ccc3c(c2)OCCO3)CC1 (stereo not given)	39.8 µM (active)
CC(=O)OC(C)(C)/C=C/C(=O)C(C)(O)C1C(O)CC2(C)C3CC=C4C(CC(O)C(=O)C4(C)C)C3(C)C(=O)CC12C (stereo not given)	0.189 µM (active)
CC(C)(C)n1nnnc1C(c1cccc2ccccc12)N1CCC2(CC1)C(=O)NCN2c1ccccc1 (stereo not given)	39.8 µM (active)
CCc1ccc2c(c1)Sc1ccccc1CC2N1CCN(C)CC1 (stereo not given)	inactive
CC(=O)C12CC(C)=C(C)CC1CC1C3CCC4=CC(=O)CCC4(C)C3CCC12C (stereo not given)	inactive
CC(C)c1ccc(N2C(=O)NC(=O)/C(=C/C=C/c3ccco3)C2=O)cc1	39.8 µM (active)
Fc1cccc(F)c1CN1CCN(c2ccc(Cl)cc2)CC1	inactive
CC[C@H](C)/C=C(C)/C=C/C1=CC2=C(Cl)C(=O)[C@](C)(OC(C)=O)C(=O)C2=CO1	28.2 µM (active)
Cc1ccc(C[n+]2c(-c3ccc(C)cc3)cc(-c3ccc(C)cc3)cc2-c2ccc(C)cc2)cc1	12.6 µM (active)
CN(C)c1ccc(C=C2C(=O)NC(=S)NC2=O)cc1	44.7 µM (active)
COCCNC(=O)c1c(NC(=O)c2ccc(Br)o2)n(Cc2ccccc2)c2nc3ccccc3nc12	inactive
Cc1ccccc1CN1Cc2cnnn2-c2ccccc2C1C#N (stereo not given)	17.8 µM (active)
CC[C@@]1(O)C(=O)OCc2c1cc1n(c2=O)Cc2cc3ccccc3nc2-1	0.01 µM (active)
C[C@H]1CC[C@@H]2[C@@H](C)[C@H]3[C@H](C[C@H]4[C@@H]5CC=C6C[C@@H](O[C@@H]7O[C@H](CO)[C@H](O)[C@H](O[C@@H]8O[C@H](CO)[C@@H](O)[C@H](O)[C@H]8O)[C@H]7O[C@@H]7O[C@@H](C)[C@H](O)[C@@H](O)[C@H]7O)CC[C@]6(C)[C@H]5CC[C@]34C)N2C1	22.4 µM (active)
C=C1C(=O)O[C@@H]2C[C@@H](C)[C@@H]3C=CC(=O)[C@@]3(C)[C@@H](OC(=O)CC(=O)O[C@H]3[C@@H]4C(=C)C(=O)O[C@@H]4C[C@@H](C)[C@@H]4C=CC(=O)[C@]43C)[C@H]12	0.562 µM (active)
CC(=O)OC1C2(CC3N4C(=O)C5(CO)SSC4(CC31O)C(=O)N5C)OC(C)C(C)(C)C2=O (stereo not given)	2.38 µM (active)
CCC(Nc1ccccc1N)=C1C(=O)NC(=O)NC1=O	inactive
CCCCCN1C(=O)c2cc(OC)ccc2[C@@]2(C(=O)OCC)Cc3cc(OC)ccc3[C@@H]12	11.2 µM (active)
CC1=CC2/C=C(\C)CCC(O)C(O)/C=C/C(=O)C23C(=O)NC(CC(C)C)C3C1C (stereo not given)	3.77 µM (active)
COC1CCC(OC2CC(C3(C)CCC4(CC(O)C(C)C(C(C)/C=C(\C)C(=O)C(C)CC(C)C(=O)O)O4)O3)OC3(OC(C4OC(O)(CO)C(C)CC4C)CC3C)C2C)OC1C (stereo not given)	0.562 µM (active)
COc1cccc(CNCCc2cccc(F)c2)c1OC	inactive
